Experimental findings from PubChem BioAssay (NCATS) are described below.

Assay [1] addresses Cytochrome P450 3A7 (Homo sapiens) (UniProt P24462). The assay can be described thus: Cytochrome P450 family 3 subfamily A member 7 (CYP3A7) small molecule antagonists: luciferase biochemical qHTS assay (AID 1963596). Also: nearly all actives have a fitted effect of over 40% in size. Also: potency is read from the fitted curve at half-maximal effect. In a few lines:
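Luminescence read-out (relative luminescence units) after 20 min with detection reagent, which stops the reaction. Enzyme, proluciferin substrate and compound preincubated 10 min, RT; NADPH regeneration system then started 1 h reaction. Ketoconazole as positive control.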

The nature of assay [2]: Viability qHTS for spleen associated tyrosine kinase inhibitor (SYKi) naive MV4-11 cells (AID 1963823). Also: nearly all actives have a fitted effect of over 40% in size. Also: potency is read from the fitted curve at half-maximal effect. In a few lines: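 SYKi-naive MV4-11 AML cells, 500 per well, were exposed to library compounds for 72 hr at 37 C, 5% CO2. Viability was then read by CellTiter-Glo luminescence after 10 min at room temperature.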
Assay [3] can be described thus: Viability qHTS for spleen associated tyrosine kinase inhibitor (SYKi) drug resistant MV4-11 cells (AID 1963824). Also: nearly all actives have a fitted effect of over 35% in size. Also: potency is read from the fitted curve at half-maximal effect. Summed up: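 SYK-inhibitor-resistant MV4-11 AML cells were seeded at 500 per well onto compound and cultured 72 hours (37 °C, 5% CO2). CellTiter-Glo was then added, and after 10 min at room temperature, luminescence gave viability.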
A short description of assay [4]: Quantitative highthroughput screen to assess conditional lethalithy of NOMO1 cells grown in Human Plasma-Like Medium with dialyzed fetal bovine serum (HPLM+ds) (AID 1963878). Also: nearly all actives have a fitted effect of over 35% in size. Also: potency is read from the fitted curve at half-maximal effect.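 As to Viability: 100% = DMSO wells and 0% = empty wells on each plate.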 In a few lines: (§1)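 Each medium arm—HPLM with 10% dialyzed FBS, or RPMI1640 with 5 mM glucose and 10% untreated or dialyzed FBS—was screened against an 11-point, 3-fold compound titration for 48 h at 37 °C, with CellTiter-Glo luminescence as endpoint.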

A short description of assay [5]: Quantitative highthroughput screen to assess conditional lethalithy of P12 Ichikawa cells grown in Human Plasma-Like Medium with dialyzed fetal bovine serum (HPLM+ds) (AID 1963879). Also: nearly all actives have a fitted effect of over 35% in size. Also: potency is read from the fitted curve at half-maximal effect. As to Viability: series mostly up to about 46 µM. To be noted: Potency: viability. Summed up: as §1
A short description of assay [6]: Quantitative highthroughput screen to assess conditional lethalithy of P12 Ichikawa cells grown in RPMI1640 with untreated serum (RPMI+s) (AID 1963881). Also: nearly all actives have a fitted effect of over 35% in size. Also: potency is read from the fitted curve at half-maximal effect.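 As to Viability: series mostly up to about 46 µM; 100% = DMSO wells and 0% = empty wells without cells.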 To be noted: Potency: viability. Summed up: as §1
Assay [7] can be described thus: Quantitative highthroughput screen to assess conditional lethalithy of SEM cells grown in RPMI1640 with unreated serum (RPMI+s) (AID 1963883). Also: nearly all actives have a fitted effect of over 35% in size. Also: potency is read from the fitted curve at half-maximal effect.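 As to Viability: 100% = DMSO wells and 0% = empty wells without cells.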 In a few lines: as §1
Assay [8] in a line: Cellular viability qHTS for adrenocortical cancer (ACC) cell line SW-13 (AID 1963989). Also: nearly all actives have a fitted effect of over 65% in size. Also: potency is read from the fitted curve at half-maximal effect.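 As to activity (max response): cells grown in serum-free medium with ITS supplement; % is scaled to controls: 0 for no effect and ±100 for the full control effect.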 To be noted: SW-13 ACC cells viability, CellTiter-Glo, 48 h; activity (max response): stronger effect = lower value. In a few lines:
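Here, serum-free SW-13 cultures were dosed up to 46 uM. Following 48 h, ATP-dependent luminescence (CellTiter-Glo) reported viable cells, and logistic modeling produced IC50 values.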

Assay [9] can be described thus: Cellular viability qHTS for adrenocortical cancer (ACC) cell line NCI-H295R (AID 1963990). Also: nearly all actives have a fitted effect of over 60% in size. Also: potency is read from the fitted curve at half-maximal effect. In a few lines: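 Viability of NCI-H295R after 48 h of treatment (final up to 46 uM) measured through cellular ATP luminescence.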
On the technique in general: Quantitative high-throughput screening tests each substance at several concentrations.

Assay [10] in a line: Quantitative highthroughput screen to assess conditional lethalithy of NOMO1 cells grown in RPMI1640 with untreated serum (RPMI+s) (AID 1963876). Also: nearly all actives have a fitted effect of over 35% in size. Also: potency is read from the fitted curve at half-maximal effect.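 As to Viability: 100% = DMSO wells and 0% = empty wells without cells.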 In a few lines: as §1
Assay [11] can be described thus: Quantitative highthroughput screen to assess conditional lethalithy of P12 Ichikawa cells grown in RPMI1640 with dialyzed fetal bovine serum (RPMI+ds) (AID 1963880). Also: nearly all actives have a fitted effect of over 35% in size. Also: potency is read from the fitted curve at half-maximal effect.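 As to Viability: 100% = DMSO wells and 0% = empty wells on each plate.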 To be noted: Potency: P12-Ichikawa viability. Summed up: as §1
Assay [12] can be described thus: Quantitative highthroughput screen to assess conditional lethalithy of SEM cells grown in Human Plasma-Like Medium with dialyzed fetal bovine serum (HPLM+ds) (AID 1963882). In a few lines: as §1
Assay [13] can be described thus: Quantitative highthroughput screen to assess conditional lethalithy of NOMO1 cells grown in RPMI1640 with dialyzed fetal bovine serum (RPMI+ds) (AID 1963877). Also: nearly all actives have a fitted effect of over 30% in size. Also: potency is read from the fitted curve at half-maximal effect.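 As to Viability: series mostly up to about 46 µM; 100% = DMSO control wells and 0% = empty wells.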 In a few lines: as §1
Assay [14] is described as follows: Quantitative highthroughput screen to assess conditional lethalithy of SEM cells grown in RPMI1640 with dialyzed fetal bovine serum (RPMI+ds) (AID 1963884). Also: nearly all actives have a fitted effect of over 35% in size. Also: potency is read from the fitted curve at half-maximal effect.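 As to Viability: series mostly up to about 46 µM; 100% = DMSO control wells and 0% = empty wells without cells.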 In a few lines: as §1

“And” between values parts separate entries of the source, which are not always exact repeats. Identical values can stand only once. Records with an inconclusive call do not appear. Some structures have more than one record in an assay (separate samples or runs), and their calls can disagree. The source made the active and inactive calls. Calls follow the shape of the dose curve; as a rule, active = well fitted curve in the direction sought with a large enough effect; inconclusive = small, poorly fitted or top-dose-only effect, or another doubt; inactive = no such curve, though single readings can be large; an effect the other way counts as inactive or inconclusive.

Sequence of Cytochrome P450 3A7 (Homo sapiens) (P24462 whole entry, looked up): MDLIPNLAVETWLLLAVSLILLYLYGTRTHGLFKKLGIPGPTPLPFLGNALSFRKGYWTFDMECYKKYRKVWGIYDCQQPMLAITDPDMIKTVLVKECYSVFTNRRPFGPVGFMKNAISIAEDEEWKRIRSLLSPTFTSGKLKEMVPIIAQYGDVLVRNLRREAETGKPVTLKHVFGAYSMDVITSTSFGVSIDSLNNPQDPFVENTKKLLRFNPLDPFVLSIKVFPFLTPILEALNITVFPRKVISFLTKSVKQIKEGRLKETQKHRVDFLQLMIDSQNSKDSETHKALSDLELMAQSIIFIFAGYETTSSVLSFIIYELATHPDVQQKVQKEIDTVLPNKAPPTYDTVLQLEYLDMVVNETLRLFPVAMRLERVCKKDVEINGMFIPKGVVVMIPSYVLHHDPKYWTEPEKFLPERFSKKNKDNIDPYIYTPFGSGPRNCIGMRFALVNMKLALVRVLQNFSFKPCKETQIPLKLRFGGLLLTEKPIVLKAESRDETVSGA

In the case of `Cc1cn([C@H]2C=C[C@@H](CO)O2)c(=O)[nH]c1=O`, the Potency entry in [1], in assay [2], in [3], in assay [4], in [5] and in assay [6] was “inactive” each time. The Potency entry in assay [7] and in [9] was “inactive” in each case. In addition, the activity (max response) in assay [8] is 4.28% (inactive).

Take `CS(=O)(=O)N1CCc2c(-c3cnc(N)nc3)nc(N3CCOCC3)nc21`: the Potency entry in assay [1] and in [5] was “inactive” in each case. Further, the Potency is 1.86 µM (active) in assay [2]; 4.17 µM (active) in [3]; 8.33 µM (active) in assay [10]; 4.69 µM (active) in [7]; 708 nM (active) in [9].

Turning to `O=C1CSC(=O)N1C(CCc1ccncc1)COc1ccc(-c2cccc([N+](=O)[O-])c2)cc1` (stereo not given), the Potency in assay [1] was 1.34 µM (active); in assay [2], 7.42 µM (active); in assay [3], 4.17 µM (active); in [8], 7.08 µM (active). Further, the Potency result in assay [5], in assay [11], in assay [6] and in assay [12] was “inactive” throughout.

Regarding `O=C(NC(Cc1cc(=O)[nH]c2ccccc12)C(=O)O)c1ccc(Cl)cc1` (stereo not given), the Potency entry in assay [1], in assay [2], in assay [3], in assay [13], in assay [4] and in assay [5] was “inactive” in each case. In addition, the Potency result in [11], in [6], in [7], in assay [14] and in assay [9] was “inactive” each time. Further, in assay [8], the activity (max response) is 7.09% (inactive) and -3.01% (inactive).

Consider `CCCOc1ccc2nc(NC(=O)OC)[nH]c2c1`, for which the Potency result in assay [1] is “inactive”. Further, the Potency in [2] is 0.263 µM (active); in assay [3] it was 184 nM (active) and 332 nM (active); in assay [5], 0.0418 µM (active); in assay [6] it was 0.0418 µM (active); in [7], 0.0148 µM (active); in assay [14], 0.0209 µM (active). The results for the Potency in [8] and in assay [9] were 0.251 µM (active) and 355 nM (active), respectively.

As for `Nc1ccn([C@H]2CC[C@@H](CO)O2)c(=O)n1`, the Potency entry in [1], in assay [2], in assay [3] and in [9] was “inactive” each time. In addition, the Potency in assay [4] is 23.5 µM (active); in [14] it was 7.43 µM (active). The activity (max response) in assay [8] was 0.291% (inactive).

Turning to `COC(=O)Nc1nc2ccc(C(=O)c3ccccc3)cc2[nH]1`, in assay [1], the Potency result was “inactive”. For the same compound, the Potency in assay [2] was 0.332 µM (active); in assay [3] it was 596 nM (active) and 372 nM (active); in [10] it was 3.32 µM (active); in assay [5] it was 1.05 µM (active); in assay [11], 1.87 µM (active); in assay [6], 0.332 µM (active). Besides, the Potency in [8] is 130 nM (active) and 316 nM (active); in assay [9] it was 103 nM (active) and 141 nM (active).

Regarding `Nc1c2c(nc3ccccc13)CCCC2`, the Potency entry in assay [1], in assay [2], in assay [5], in assay [11], in assay [12] and in assay [7] was “inactive” throughout. Further, the Potency result in assay [14] is “inactive”. Moreover, the Potency result in assay [3] was “inactive and 18.6 µM (active)”; in [13], 14.8 µM (active). For the same compound, the activity (max response) in [8] was -1.99% (inactive) and -7.86% (inactive).

For `O=C1NC(O)CCN1[C@@H]1O[C@H](CO)[C@H](O)[C@H]1O` (stereo not given in full), the Potency result in assay [1], in assay [2], in assay [3], in assay [5], in [11] and in assay [6] was “inactive” throughout. The Potency result in assay [12], in [7] and in assay [9] was “inactive” in each case. For the same compound, the Potency in assay [4] was 20.9 µM (active). The activity (max response) in assay [8] was -1.6% (inactive).

For `COC(=O)Nc1nc2ccc(S(=O)c3ccccc3)cc2[nH]1` (stereo not given), the Potency result in assay [1], in [10] and in [11] was “inactive” each time. Besides, the Potency in assay [2] was 16.6 µM (active) and 841 nM (active); in [3] it was 14.8 µM (active) and 668 nM (active); in assay [5], 7.43 µM (active); in assay [8] it was 8.91 µM (active) and 259 nM (active).

Regarding `CN(C)C(=O)COC(=O)Cc1ccc(OC(=O)c2ccc(N=C(N)N)cc2)cc1`, the Potency entry in assay [1], in [2] and in assay [9] was “inactive” in each case. Further, the Potency result in [3] was “inactive and 7.42 µM (active)”; in assay [4], 20.9 µM (active).

Turning to `NC1=N[C@H]2[C@H](CS[C@H]2CCCCC(=O)O)N1`, the Potency result in assay [1], in assay [2], in [3], in [13], in [5] and in assay [11] was “inactive” throughout. For the same compound, the Potency result in assay [6], in assay [12], in assay [14] and in assay [9] was “inactive” in each case. In [8], the activity (max response) is 13% (inactive).
